Most compounds without a hit are left out; they make up all but 3.4% or so of the library.
PAX8 inh HTS: inhibitors of PAX8-driven TPO luciferase reporter, primary screen, RMG-I cells, single concentration; inhibition, % at 12.6 µM; SteadyGlo, 24 h; AID 652154, 2013; 360,000 tested, 1.2% active;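 active = mean replicate inhibition at least 60% with every replicate also reaching 60%; inconclusive = only one of the two criteria is met; inactive = mean below 60% and not all replicates reaching 60%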;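 note: luciferase light reporting Pax8 driven TPO promoter activity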
LGR2 antag: inhibitors of bursicon-induced LGR2 CRE-luciferase signal, primary screen, cell-based, HEK293, CRE-luciferase reporter, bursicon stimulation | 380,000 tested, 0.35% active | bursicon-stimulated, 4 h | inhibition, % at 9.99 µM | AID 720647, 2013;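 active = drop in luminescence signal, shown as inhibition above about 50% in the replicate tests, limit read from the data, passing the limit was not always enough; inconclusive = probably only some replicates passing the limit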;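 note: agonist challenge used bursicon conditioned medium at about half maximal strength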
PGC1a acetyl inh: inhibitors of PGC1a acetylation signal, primary screen, cell-based, U2OS, AlphaScreen, inhibitor mode; 350,000 tested, 0.17% active; AID 651687, 2012; AlphaScreen anti-acetyl-lysine; with virally co-expressed GCN5 acetyltransferase; inhibition, % at 15.6 µM;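 active = every replicate shows inhibition of at least 40%; inconclusive = mean inhibition at least 40% but some replicate below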
SIRT5 block: SIRT5 desuccinylase inhibitors, primary screen, biochemical, fluorescence imaging, single point, set 5; inhibition, % at 15 µM; NAD-dependent protein deacylase sirtuin-5, mitochondrial (Homo sapiens), Q9NXA8; 330,000 tested, 1.1% active; Purified SirT5, succinyl-peptide AMC, trypsin-coupled fluorescence; in the data active = inhibition above about 15%; inconclusive = no clear call, values can overlap the other calls
Target sequence (Q9NXA8 whole entry, looked up): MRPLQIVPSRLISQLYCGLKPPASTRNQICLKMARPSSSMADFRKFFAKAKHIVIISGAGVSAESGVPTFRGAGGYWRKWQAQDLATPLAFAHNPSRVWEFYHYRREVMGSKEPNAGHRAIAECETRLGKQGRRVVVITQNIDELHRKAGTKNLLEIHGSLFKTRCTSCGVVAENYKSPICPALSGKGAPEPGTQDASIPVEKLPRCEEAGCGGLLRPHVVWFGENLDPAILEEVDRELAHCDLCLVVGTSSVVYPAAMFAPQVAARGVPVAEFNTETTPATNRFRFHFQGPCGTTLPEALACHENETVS
Ecoli rRNA inh: reduced GFP signal of wild-type E. coli, primary screen, bacterial rRNA inhibitor project, GFP/RFP fluorescence, OD600, single point; AID 720706, 2013; E. coli WT GFP vs humanized-ribosome RFP mutants, 24 h; stronger effect = lower value; DMSO median 0, no signal -100; 350,000 tested, 1.6% active; GFP signal change (wild-type ribosome), % (no concentration beside the values);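 active = significant combined selectivity score with lowered wild-type GFP, culture density cut under 30%, mutant RFP and density less affected; inactive = any of these conditions unmet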
EWS-Fli inh: EWS/Fli-driven NR0B1 reporter inhibitors, primary screen, A673 cells, NR0B1 luciferase, luminescence, MLPCN library | viability-normalised | inhibition, % at 12.6 µM | 350,000 tested, 0.67% active | AID 651661, 2012;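 active = mean inhibition of at least 50% after viability correction, with every replicate also passing that limit; inconclusive = mean reaches 50% but only one of two replicates passes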;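 note: firefly luciferase signal divided by Alamar Blue viability fluorescence both relative to DMSO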
Large screens that a line does not name were inactive; ! = not active in a repeat.

COc1ccc(S(=O)(=O)Nc2ccc3c(c2)C(=O)N([C@H](C)CO)C[C@@H](C)[C@@H](CN(C)Cc2ccc(Oc4ccccc4)cc2)O3)cc1	SIRT5 block 30
CO[C@H]1CN(C)C(=O)c2ccc(NC(=O)NC(C)C)cc2OC[C@@H](C)N(Cc2cncnc2)C[C@H]1C	none (no result: PAX8 inh HTS, SIRT5 block)
CCOC(=O)C1CCCN(C(=O)CSc2ccc(Br)cc2)C1 (centres undefined)	PGC1a acetyl inh 78.1 (no result: PAX8 inh HTS, LGR2 antag, SIRT5 block, Ecoli rRNA inh, EWS-Fli inh)
Cc1ccc(S(=O)(=O)N(C)C[C@@H]2Oc3c(NC(=O)c4nc5ccccc5s4)cccc3C(=O)N([C@@H](C)CO)C[C@H]2C)cc1	none (no result: PAX8 inh HTS)
C/C=C/c1ccc([C@@H]2[C@@H](CO)N(C(=O)C3CC3)C23CN(S(=O)(=O)CC)C3)cc1	none
CCOC(=O)C1CCCN(Cc2ccc(-c3ccccc3)cc2)C1 (centres undefined)	Ecoli rRNA inh -25.4 (no result: PGC1a acetyl inh, SIRT5 block)
COc1ccc(CN(C)C[C@H]2Oc3ccc(NC(=O)Cc4ccccc4)cc3C(=O)N([C@H](C)CO)C[C@H]2C)cc1	none (no result: EWS-Fli inh)
COc1ccc(NC(=O)N2CCC3(CC2)CN(CC2CC2)[C@@H](CO)c2c3c3ccc(OC)cc3n2C)cc1	none (no result: PAX8 inh HTS, LGR2 antag, PGC1a acetyl inh, SIRT5 block, EWS-Fli inh)
Cc1cccc(-n2c(-c3ccc(Br)o3)n[nH]c2=S)c1	Ecoli rRNA inh -20 (no result: PGC1a acetyl inh)
CSc1ccc(C(=O)NCC2CCN(C(=O)C(=O)c3cc4ccccc4o3)CC2)cc1	Ecoli rRNA inh -14 (no result: PGC1a acetyl inh, SIRT5 block)
COc1cccc(/C=N/NC(=O)CNC(=O)COc2cccc(C)c2)c1O	none (no result: PGC1a acetyl inh)
O=C(CC1CC1)N[C@H]1C[C@@H]2O[C@H](CO)CC[C@@H]2O[C@@H]1CCc1ccc(C#Cc2ccccc2)cc1	none (no result: LGR2 antag, SIRT5 block, Ecoli rRNA inh)
COC(=O)N(C)C[C@@H]1OCc2ccccc2-c2c(n(C)c3ccccc23)C(=O)N([C@H](C)CO)C[C@@H]1C	none
COc1ccc(/C=C/C(=O)Nc2cc(F)ccc2C)cc1S(=O)(=O)N1CCOCC1	SIRT5 block 18
C[C@H]1CN([C@@H](C)CO)C(=O)c2cc(/C=C/c3ccccc3)cnc2O[C@@H]1CN(C)C(=O)C1CCCCC1	none (no result: PAX8 inh HTS)
C[C@@H]1CCCCO[C@@H](CN(C)Cc2ccc(C(F)(F)F)cc2)[C@@H](C)CN([C@@H](C)CO)C(=O)c2cc(NS(=O)(=O)c3cccs3)ccc2O1	PAX8 inh HTS inconclusive, SIRT5 block 18.6
COc1ccc(C[C@@H]2OC3(C=CC(=O)C=C3)O[C@H]2Cc2ccc(OC)cc2)cc1	PGC1a acetyl inh 90 (no result: PAX8 inh HTS, LGR2 antag, SIRT5 block, Ecoli rRNA inh, EWS-Fli inh)
CCS(=O)(=O)N1Cc2ccccc2CC1C(=O)Nc1nc2ccccc2s1 (centres undefined)	LGR2 antag 57.6 (no result: SIRT5 block, Ecoli rRNA inh, EWS-Fli inh)
O=S(=O)(Nc1cccc(-c2ccc3nncn3n2)c1)c1cccc(F)c1	none (no result: PGC1a acetyl inh)
Cc1ccc(S(=O)(=O)Nc2ccc3c(c2)C(=O)N([C@@H](C)CO)C[C@H](C)[C@@H](CN(C)S(=O)(=O)c2cccs2)OCCCC[C@H](C)O3)cc1	none
O=c1[nH]c2ccccc2c(O)c1SCCO	SIRT5 block 18 (no result: PGC1a acetyl inh)
COc1ccc(S(=O)(=O)Nc2cccc3c2O[C@H](CN(C)C(=O)NC(C)C)[C@@H](C)CN([C@@H](C)CO)C3=O)cc1	none (no result: PAX8 inh HTS)
CCCNC(=O)C[C@H]1CC[C@@H]2[C@H](COc3ccc(NC(=O)COC)cc3C(=O)N2C)O1	none (no result: SIRT5 block)
CCOc1cc(C(=O)NC(CC(=O)O)c2ccc(OC3CCCC3)cc2)cc(OCC)c1OCC (centres undefined)	SIRT5 block 24 (no result: PGC1a acetyl inh)
O=C(CCNS(=O)(=O)c1ccc(Br)s1)NC1CCCC1	SIRT5 block 20 (no result: PAX8 inh HTS, EWS-Fli inh)
c1ccc2cc(N3CCCCC3)ccc2c1	none
O=C1CN(S(=O)(=O)Cc2ccccc2)C[C@H]2[C@@H](c3ccc(C#CCC4CCCC4)cc3)[C@@H](CO)N12	SIRT5 block 15.5
COc1ccc(/C=C2\C(=O)ON=C2c2ccccc2)cc1	none
CN1CCC(N(C)C(=O)/C=C/c2cn(-c3ccccc3)nc2-c2cccs2)CC1	LGR2 antag 78.0
C=C1CC(Cn2cc(Br)c(=O)[nH]c2=O)(c2ccc(-c3ccccc3)cc2)OC1=O (centres undefined)	PAX8 inh HTS 99.0, LGR2 antag 76.4, EWS-Fli inh 53.3 (no result: PGC1a acetyl inh)
O=S(=O)(c1ccc(F)cc1)N1CCCCN2[C@H](CO)[C@@H](c3ccc(C#CC4CC4)cc3)[C@H]2C1	none
Cc1noc(C)c1S(=O)(=O)N(C)C[C@H]1Oc2ccc(NC(=O)CCN3CCOCC3)cc2CC(=O)N([C@H](C)CO)C[C@@H]1C	none (no result: EWS-Fli inh)
C[C@@H]1CN([C@H](C)CO)S(=O)(=O)c2ccc(C3=CCCCC3)cc2O[C@H]1CN(C)Cc1ccccc1	PGC1a acetyl inh 43 (no result: PAX8 inh HTS)
COc1ccc(N=CC2=C(O)c3ccccc3C2=O)c(OC)c1	none (no result: PAX8 inh HTS, LGR2 antag, SIRT5 block, Ecoli rRNA inh, EWS-Fli inh)
C[C@@H]1CN([C@H](C)CO)S(=O)(=O)c2ccc(/C=C/c3ccccc3)cc2O[C@H]1CN(C)C(=O)NC1CCCC1	SIRT5 block 15
CC(=O)NC(c1ccc(C(C)C)cc1)c1ccc2cccnc2c1O (centres undefined)	PAX8 inh HTS 94.9 (no result: PGC1a acetyl inh)
Cc1ccc(C(C(=O)NC(C)(C)C)N(C(=O)CCC(=O)Nc2ccccn2)c2ccccc2F)cc1 (centres undefined)	SIRT5 block 19 (no result: PGC1a acetyl inh)
CN(C)CCNC(=O)c1cccc2nc3cccc(F)c3nc12	EWS-Fli inh 56 (no result: PGC1a acetyl inh)
O=C(OCc1cccc(C(F)(F)F)c1)c1cc([N+](=O)[O-])ccc1N1CCOCC1	none
CCCN(C)C[C@H]1Oc2ncc(-c3ccccc3)cc2C(=O)N([C@H](C)CO)C[C@@H]1C	none (no result: LGR2 antag, Ecoli rRNA inh)
CO[C@H]1CN(C)C(=O)c2ccc(NS(=O)(=O)c3ccc(C)cc3)cc2OC[C@H](C)N(C(=O)NC(C)C)C[C@@H]1C	none (no result: PAX8 inh HTS)
Cc1ccc(C(=O)c2coc3cc([N+](=O)[O-])c(O)c([N+](=O)[O-])c23)cc1	Ecoli rRNA inh -48.3 (no result: PGC1a acetyl inh)
C#CCN(C[C@@H]1[C@@H](OC(=O)NCc2ccc(OC)c(OC)c2)[C@@H](OC(=O)NCc2ccc(OC)c(OC)c2)Cn2c(=O)ccc(=O)n21)S(=O)(=O)c1ccc(C)cc1	PAX8 inh HTS 112.8
Cn1cnc(CCNC(=O)C[C@H]2CC[C@@H]3[C@H](COC[C@H](O)CN3C(=O)C3CCCC3)O2)c1	SIRT5 block 35.3!
CCCC#Cc1ccc2c(c1)O[C@@H](CN(C)C(=O)COC)[C@@H](C)CN([C@H](C)CO)S2(=O)=O	none (no result: PAX8 inh HTS)
Cc1cc(C(=O)COC(=O)C2=COCCO2)c(C)n1-c1ccccc1	PAX8 inh HTS 74.6, LGR2 antag 91.0 (no result: PGC1a acetyl inh)
COc1ccc(S(=O)(=O)N(CC(=O)NC2CC3CCC2C3)c2ccccc2OC)cc1 (centres undefined)	none (no result: PGC1a acetyl inh)
COc1ccc(CN(C)C[C@H]2OCCCC[C@H](C)Oc3ccc(NC(=O)c4ccncc4)cc3C(=O)N([C@@H](C)CO)C[C@@H]2C)cc1	none (no result: PAX8 inh HTS)
COc1ccc(C(=O)Nc2nnc(CC(=O)N/N=C/c3ccc(O)cc3O)s2)cc1	SIRT5 block 17 (no result: PGC1a acetyl inh)
C[n+]1c2n(c3ccccc31)N=C(c1cc(C(C)(C)C)c(O)c(C(C)(C)C)c1)CS2	PAX8 inh HTS 92, LGR2 antag 86
O=C1C(Cl)=C(N2CCC(C(=O)O)CC2)C(=O)c2ccccc21	none (no result: PAX8 inh HTS, LGR2 antag, SIRT5 block, Ecoli rRNA inh, EWS-Fli inh)

Screening data (PubChem BioAssay)
